This note sets out measurements from the supplement of paper PMC10503962.

The subject of this assay is Trichuris muris adult worms. As to the kind of experiment: mean motility score (Paragon pixel variance) of adult worms (arbitrary units); higher = more motile worms, i.e. less anthelmintic effect; extreme values may be limits of the assay. To be noted: 100 µM; 24 h. Put shortly: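 Films of 200 frames spaced 100 ms apart were taken on an automated phenotyping platform after worms had spent 24 h at 37°C and 5% CO2. Those worms were single adult Trichuris muris from infected NOD SCID mice, each in a 96-well plate well with 100 μL RPMI-1640 plus antibiotics and drug at 100 μM (1% v/v DMSO). Paragon pixel-variance analysis produced the motility score, averaged over replicate wells. Testing used three worms in three wells per drug across three separate occasions, with vehicle and positive controls.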
Regarding `COC(=O)[C@H]1[C@H]2C[C@@H]3c4[nH]c5cc(OC)ccc5c4CCN3C[C@H]2C[C@@H](OC(=O)c2cc(OC)c(OC)c(OC)c2)[C@@H]1OC` [reserpine], the mean motility score is 2180. For `CCCN(CCc1cccs1)[C@H]1CCc2c(O)cccc2C1` [rotigotine] the value was 3100; for `C=C(c1ccc(C(=O)O)cc1)c1cc2c(cc1C)C(C)(C)CCC2(C)C` [bexarotene], 750; for `Br.CCCCCCCCCCCCCCCC[N+](C)(C)CCN(Cc1ccc(OC)cc1)c1ncccn1` [thonzonium bromide], 0. Consider `Nc1ncnc2c1ncn2[C@@H]1O[C@H](COP(=O)(O)O)[C@@H](O)[C@H]1O` [adenosine phosphate], for which the mean motility score was found to be 4280. Take `CCN1CC(CCN2CCOCC2)C(c2ccccc2)(c2ccccc2)C1=O.Cl` (stereo not drawn) [doxapram hydrochloride]: the mean motility score turned out to be 1820. To `OCCN1CCN(CCCN2c3ccccc3Sc3ccc(Cl)cc32)CC1` [perphenazine] belongs 175; to `O=C(O)COc1ccc(C(=O)c2cccs2)c(Cl)c1Cl` [ticrynafen], 3440.

`CN(C)CCc1c[nH]c2ccc(C[C@H]3COC(=O)N3)cc12` [zolmitriptan] showed a mean motility score of 3180.

For the compound `Nc1ccc(C(=O)Oc2ccccc2)c(O)c1` [phenyl aminosalicylate], the mean motility score amounted to 1040. Compound `COC(=O)[C@H](c1ccccc1Cl)N1CCc2sccc2C1` [clopidogrel] returned a mean motility score of 2110.

In turn, `OCCO` [ethylene glycol] returned a mean motility score of 3150. To `CC1=CC(=O)c2ccccc2C1=O` [menadione] belongs 361.
